The text below walks through data of PubChem BioAssay (NCI).

Assay in all cases: NCI-60 one-dose screen, 48 h (100 = growth as untreated, 0 = no growth, -100 = all killed)
Common to all, as to conditions: 10 µM unless noted

Assay [1] deals with SR leukemia.
Assay [2] deals with OVCAR-8 ovarian.
The subject of assay [3] is OVCAR-5 ovarian.
Assay [4] concerns OVCAR-4 ovarian.
Assay [5] deals with SK-OV-3 ovarian.
For assay [6], the system named is OVCAR-3 ovarian.
In assay [7] the test system is HS 578T breast.
Assay [8] relates to NCI/ADR-RES ovarian.
Assay [9] has as its system T-47D breast.
The subject of assay [10] is BT-549 breast.
Assay [11] relates to MDA-MB-435 melanoma.
Assay [12] relates to SW-620 colon.
The subject of assay [13] is MCF7 breast.
Assay [14] concerns HCT-116 colon.
The subject of assay [15] is HCC-2998 colon.
Assay [16] deals with KM12 colon.
Assay [17] has as its system IGROV1 ovarian.
For assay [18], the system named is RPMI-8226 leukemia.

Each structure is given as a SMILES string. Where “and” joins values, the source holds several entries; their conditions need not be identical. Equal values may be shown once. This is part of a sample that, as a whole, favours compounds with a hit. Of some 83,000 tested, about 20% had one in any assay.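 Cells were grown in 96-well plates and exposed to the test compound at a single concentration for 48 hours; results are reported as percent growth, with values below 10 considered active.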 Calls of active or inactive are those of the source.

Consider `N#Cc1ccc(/C=C/C(=O)c2ccccc2)cc1`, for which the growth in assay [1] is -63.9% (active); in assay [2] it was 98.9% (inactive) and 98.8% (inactive); in assay [3], 108% (inactive) and 91.1% (inactive); in assay [4], 95.2% (inactive) and 103% (inactive); in [5], 123% (inactive) and 106% (inactive); in [6] it was 55.4% (inactive) and 75.5% (inactive). The growth in assay [7] was 128% (inactive) and 102% (inactive); in [8], 111% (inactive) and 95.8% (inactive); in assay [9], 88.3% (inactive) and 82.5% (inactive); in assay [10], 98% (inactive) and 96.5% (inactive); in assay [11] it was 84.4% (inactive) and 95.2% (inactive); in [12] it was 19.1% (inactive) and 1.04% (active). Moreover, the growth in [13] was 3.73% (active) and 34.9% (inactive); in [14], -97.4% (active) and -60.8% (active); in [15], 110% (inactive) and 7.47% (active); in assay [16] it was -47.9% (active) and 15.7% (inactive).
In the case of `COc1ccc(COC=O)cc1`, the growth is 93.5% (inactive) in assay [1]; 97.8% (inactive) in assay [2]; 101% (inactive) in [3]; 107% (inactive) in assay [4]; 98.6% (inactive) in assay [5]; 107% (inactive) in assay [17]. The growth is 109% (inactive) in assay [6]; 104% (inactive) in assay [7]; 102% (inactive) in assay [8]; 91.2% (inactive) in assay [9]; 110% (inactive) in assay [10]; 113% (inactive) in assay [11]. Further, the growth was 108% (inactive) in assay [12]; 99.3% (inactive) in [13]; 99.1% (inactive) in assay [14]; 94.3% (inactive) in assay [15]; 103% (inactive) in assay [16].
Consider `COc1ccc(CCl)c(C)c1OC`, for which the growth in assay [1] was 105% (inactive); in assay [2] it was 99.3% (inactive); in [3] it was 100% (inactive); in assay [4], 109% (inactive); in assay [5] it was 110% (inactive); in assay [17], 104% (inactive). Also, the growth was 105% (inactive) in assay [6]; 105% (inactive) in [7]; 105% (inactive) in assay [8]; 102% (inactive) in assay [9]; 105% (inactive) in assay [10]; 108% (inactive) in assay [11]. In addition, the growth in [12] was 101% (inactive); in [13], 103% (inactive); in assay [14], 99.6% (inactive); in assay [15], 100% (inactive); in assay [16] it was 101% (inactive).
Take `CS(=O)(=O)OCC1NC(=O)C(COS(C)(=O)=O)NC1=O` (centres undefined): the growth in assay [1] was 104% (inactive) and 125% (inactive); in [2], 87.5% (inactive) and 107% (inactive); in [3], 106% (inactive) and 124% (inactive); in [4], 79.8% (inactive) and 87% (inactive); in [5], 107% (inactive) and 120% (inactive); in assay [17], 63.4% (inactive) and 57.5% (inactive). Besides, the growth in assay [6] was 122% (inactive) and 94.8% (inactive); in assay [7], 193% (inactive) and 106% (inactive); in assay [8], 103% (inactive) and 97.8% (inactive); in assay [9] it was 104% (inactive) and 105% (inactive); in assay [10] it was 78.1% (inactive) and 30.1% (inactive); in assay [11], 107% (inactive) and 90.7% (inactive). In addition, the growth was 106% (inactive) and 104% (inactive) in [12]; 89.7% (inactive) and 103% (inactive) in assay [15]; 104% (inactive) and 83.9% (inactive) in assay [16].
For the molecule `OCCSc1ccc(Cl)cc1`, the growth in assay [1] is 117% (inactive) and 99.7% (inactive); in [2], 111% (inactive) and 103% (inactive); in [3], 105% (inactive) and 91.1% (inactive); in assay [4] it was 104% (inactive) and 99.9% (inactive); in assay [5], 112% (inactive) and 86.9% (inactive); in assay [17] it was 109% (inactive) and 93.6% (inactive). Besides, the growth in assay [6] was 124% (inactive) and 110% (inactive); in [7], 101% (inactive); in assay [8] it was 108% (inactive) and 102% (inactive); in [9] it was 101% (inactive) and 72.3% (inactive); in assay [10] it was 111% (inactive) and 94.7% (inactive); in assay [11] it was 103% (inactive) and 106% (inactive). For the same molecule, the growth is 104% (inactive) in [12]; 106% (inactive) and 89.3% (inactive) in assay [13]; 106% (inactive) and 108% (inactive) in assay [15]; 117% (inactive) and 102% (inactive) in assay [16].
`CC(=O)/C(N=Nc1ccc(S(=O)(=O)c2ccc(N=N/C(C(C)=O)=C(/C)O)cc2)cc1)=C(\C)O`: the growth was 101% (inactive) in assay [1]; 86.7% (inactive) in assay [18]; 102% (inactive) in assay [2]; 110% (inactive) in assay [3]; 107% (inactive) in [4]; 112% (inactive) in assay [5]. Moreover, the growth in assay [17] was 92.9% (inactive); in [6] it was 105% (inactive); in assay [7], 109% (inactive); in assay [8] it was 102% (inactive); in [9] it was 113% (inactive); in assay [11], 118% (inactive). In addition, the growth in [13] is 96.1% (inactive); in [14], 93.2% (inactive); in [15] it was 96.4% (inactive); in assay [16], 94.8% (inactive).
Turning to `CCCCCCC(C)CC1=C(O)c2ccccc2C(=O)C1=O` (centres undefined), the growth in assay [1] is 61.7% (inactive); in assay [2], 56.6% (inactive); in assay [3], 62.4% (inactive); in [4], 46.3% (inactive); in assay [5] it was 78% (inactive); in [17] it was 41.5% (inactive). Also, the growth is 46.5% (inactive) in assay [6]; 75.3% (inactive) in assay [7]; 50.2% (inactive) in assay [8]; 72.9% (inactive) in assay [9]; 49% (inactive) in assay [10]; 42.7% (inactive) in assay [11]. The growth in assay [12] was 35.4% (inactive); in assay [13] it was 25.9% (inactive); in assay [14], 23.6% (inactive); in [15] it was 54.9% (inactive); in [16] it was 41.2% (inactive).
